Among the test systems are CSNK1G1; CSNK1G2; CSNK1G3; CSNK2A1; CSNK2A2; DAPK1; DAPK2; DAPK3; DDR1; DDR2; DMPK; DYRK1A.
Common to all, as to settings: concentration: 1 μM, replicates: in singlicate; n = 1
A further assay relates to T1, CTK.
T1 construct: gene MATK

A further assay deals with T2, DCAMKL1.
T2 construct: gene DCLK1

Another assay has as its system T3, DCAMKL2.
T3 construct: gene DCLK2

The next assay relates to T4, DCAMKL3.
T4 construct: gene DCLK3

The next assay relates to T5, DLK.
T5 construct: gene MAP3K12

A further assay concerns T6, DMPK2.
T6 construct: gene CDC42BPG

Another assay has as its system T7, DRAK1.
T7 construct: gene STK17A

Another assay concerns T8, DRAK2.
T8 construct: gene STK17B
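Also: KINOMEscan kinase panel screen.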

Consider `O=C(O)C(F)(F)F.O=c1[nH]ccc2nc(N[C@@H]3CCNC3)nc(Nc3cc(Cl)cc(Cl)c3)c12` [GSK2188764], for which the “%Inh” value was 77% in the assay with CSNK1G1; 94.2% with CSNK1G2; 95.1% in the assay on CSNK1G3; 98.9% in the assay with CSNK2A1; 100% in the assay with CSNK2A2; 0% with CTK. The “%Inh” value came out at 97.3% in the assay on DAPK1; 97.4% in the assay on DAPK2; 100% with DAPK3; 86% with DCAMKL1; 52% with DCAMKL2; 82% with DCAMKL3. Moreover, the “%Inh” value in the assay with DDR1 is listed as 0%; in the assay with DDR2, 18%; with DLK it was 43%; with DMPK2 it was 41%; in the assay on DMPK, 98.3%; in the assay with DRAK1, 99.7%. Also, the “%Inh” value was 79% in the assay with DRAK2 and 3% in the assay with DYRK1A.

For the compound `Cl.O=C(Nc1ccc(Oc2ccc3[nH]c(NC(=O)c4ccco4)nc3c2)cc1)Nc1cc(C(F)(F)F)ccc1F` [GW683134], the “%Inh” value came to 0% with CSNK1G1; 0% with CSNK1G2; 7% with CSNK1G3; 9% in the assay with CSNK2A1; 0% with CSNK2A2; 6% in the assay on CTK. In addition, the “%Inh” value with DAPK1 amounted to 3%; in the assay with DAPK2 it was 0%; in the assay on DAPK3, 20%; in the assay on DCAMKL1, 19%; in the assay with DCAMKL2, 7%; with DCAMKL3, 0%. For the same compound, the “%Inh” value with DDR1 is 100%; in the assay on DDR2, 95.7%; in the assay with DLK, 22%; in the assay on DMPK2 it was 0%; in the assay with DMPK, 0%; in the assay on DRAK1, 0%. The entries for the “%Inh” value in the assay on DRAK2 and in the assay with DYRK1A were 0% and 13%, respectively.

Regarding `COC(=O)Nc1nc2ccc(Oc3ccc(NC(=O)Nc4cc(C(F)(F)F)ccc4F)cc3)cc2[nH]1.Cl` [GW654607], the “%Inh” value with CSNK1G1 amounted to 0%; in the assay on CSNK1G2 it was 0%; with CSNK1G3, 24%; in the assay with CSNK2A1, 0%; in the assay with CSNK2A2, 2%; in the assay on CTK it was 0%. Moreover, the “%Inh” value was 2% in the assay on DAPK1; 0% with DAPK2; 11% in the assay on DAPK3; 16% in the assay on DCAMKL1; 0% in the assay with DCAMKL2; 36% with DCAMKL3. Further, the “%Inh” value worked out at 100% in the assay with DDR1; 94.2% with DDR2; 13% in the assay with DLK; 9% in the assay with DMPK2; 0% in the assay on DMPK; 0% with DRAK1. For the same compound, the “%Inh” value in the assay on DRAK2 came to 1%; with DYRK1A, 13%.

`O=C(O)C(F)(F)F.O=c1[nH]ccc2nc(N[C@@H]3CCNC3)nc(Nc3ccc4c(c3)S(=O)(=O)CC4)c12` [GSK2181306]: the “%Inh” value is on record as 85% in the assay on CSNK1G1; 87% in the assay on CSNK1G2; 94.4% in the assay on CSNK1G3; 99.2% in the assay with CSNK2A1; 99.9% with CSNK2A2; 16% in the assay with CTK. Also, the “%Inh” value with DAPK1 was determined as 99.5%; in the assay with DAPK2, 97.8%; in the assay with DAPK3, 99.6%; in the assay on DCAMKL1 it was 95.7%; in the assay on DCAMKL2 it was 84%; with DCAMKL3, 98.4%. Besides, the “%Inh” value was 0% in the assay with DDR1; 5% with DDR2; 72% with DLK; 45% with DMPK2; 97.5% with DMPK; 99.5% in the assay with DRAK1. Moreover, the “%Inh” value with DRAK2 stood at 92.1%; with DYRK1A, 35%.

For `O=C(Nc1n[nH]c2nc(-c3cccc(O)c3)ccc12)C1CC1` [SB-711805], the “%Inh” value with CSNK1G1 is 6%; with CSNK1G2, 0%; with CSNK1G3, 25%; in the assay with CSNK2A1, 52%; with CSNK2A2, 82%; in the assay on CTK it was 0%. Also, the “%Inh” value in the assay on DAPK1 turned out to be 17%; in the assay with DAPK2, 0%; with DAPK3 it was 23%; in the assay on DCAMKL1, 17%; in the assay with DCAMKL2, 0%; with DCAMKL3 it was 49%. For the same compound, the “%Inh” value in the assay on DDR1 stood at 0%; in the assay with DDR2 it was 20%; in the assay on DLK, 0%; with DMPK2, 0%; with DMPK, 0%; in the assay on DRAK1 it was 24%. Besides, the “%Inh” value in the assay with DRAK2 amounted to 12%; with DYRK1A it was 76%.

With `Nc1ncc(-c2cn[nH]c2)c2scc(-c3ccc4c(c3)CCN4C(=O)Cc3ccccc3)c12` [GSK2593067], the “%Inh” value in the assay on CSNK1G1 worked out at 6%; in the assay with CSNK1G2 it was 24%; in the assay with CSNK1G3, 27%; in the assay on CSNK2A1, 11%; with CSNK2A2, 0%; in the assay with CTK, 12%. For the same compound, the “%Inh” value was 0% in the assay with DAPK1; 0% in the assay on DAPK2; 22% with DAPK3; 0% with DCAMKL1; 5% with DCAMKL2; 0% in the assay with DCAMKL3. Besides, the “%Inh” value came out at 98.4% with DDR1; 22% with DDR2; 18% in the assay with DLK; 90.3% in the assay on DMPK2; 0% in the assay on DMPK; 0% with DRAK1. The “%Inh” value is on record as 0% with DRAK2 and 20% with DYRK1A.

In the case of `CN1CCN(Cc2ccc(NC(=O)Nc3ccc(N(C)c4ccnc(Nc5ccc(CS(C)(=O)=O)cc5)n4)cc3)cc2)CC1.Cl` [GW827654], the “%Inh” value amounted to 0% in the assay with CSNK1G1; 0% in the assay on CSNK1G2; 0% in the assay with CSNK1G3; 100% in the assay on CSNK2A1; 22% with CSNK2A2; 16% in the assay with CTK. For the same compound, the “%Inh” value with DAPK1 was 8%; in the assay on DAPK2, 0%; in the assay on DAPK3 it was 0%; in the assay with DCAMKL1, 44%; in the assay with DCAMKL2 it was 18%; with DCAMKL3, 30%. For the same compound, the “%Inh” value in the assay on DDR1 worked out at 99.4%; in the assay on DDR2, 100%; in the assay on DLK, 64%; in the assay with DMPK2, 57%; in the assay on DMPK it was 0%; with DRAK1 it was 10%. The “%Inh” value in the assay on DRAK2 came to 21%; in the assay with DYRK1A, 0%.

As for `Cc1cccc(Nc2nc(N[C@H]3CCCC[C@H]3N)ncc2C(N)=O)c1.Cl` [GSK986310], the “%Inh” value was 21% in the assay with CSNK1G1; 0% in the assay on CSNK1G2; 37% in the assay on CSNK1G3; 36% with CSNK2A1; 25% in the assay with CSNK2A2; 0% in the assay with CTK. Further, the “%Inh” value was found to be 86% with DAPK1; 70% in the assay with DAPK2; 59% with DAPK3; 32% in the assay with DCAMKL1; 3% with DCAMKL2; 35% with DCAMKL3. Moreover, the “%Inh” value in the assay with DDR1 stood at 6%; with DDR2, 0%; with DLK, 19%; in the assay on DMPK2 it was 21%; in the assay on DMPK, 59%; in the assay with DRAK1, 4%. Moreover, the “%Inh” value came to 18% with DRAK2 and 26% in the assay with DYRK1A.

Source of the values: paper PMC5540273 (PLoS ONE, 2017).
